The record followed here is the supplement of paper PMC8728848.

Common to all, as to test: glycan array binding signal (z-score within array); higher = stronger binding
Conditions in all cases: glycan notation: IUPAC condensed, linker removed

In assay [1] the test system is Neu5Ac(a2-3)Gal(b1-3)GlcNAc(b1-3)Gal(b1-4)GlcNAc. The gist of the method: (§1)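 Arrays were curated from the Consortium for Functional Glycomics database, 3228 in total, and kept only where the protein sequence was available. Binding is expressed as a within-array Z-score. This score was averaged across arrays of the same protein sequence at different concentrations or buffers and across linkers, and negative values can be read as non-binding.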

Assay [2] relates to Neu5Ac(a2-3)Gal(b1-4)GlcNAc(b1-3)Gal(b1-4)GlcNAc(b1-3)Gal(b1-4)GlcNAc. The gist of the method:
as §1

The test system of assay [3] is Neu5Ac(a2-3)Gal(b1-4)GlcNAc(b1-3)GalNAc. The gist of the method:
as §1

Assay [4] relates to Neu5Ac(a2-3)Gal(b1-3)GlcNAc(b1-4)Gal(b1-4)Glc. The gist of the method: as §1
For assay [5], the system named is Neu5Ac(a2-3)Gal(b1-4)GlcNAc(b1-2)Man(a1-3)[GlcNAc(b1-4)][Neu5Ac(a2-3)Gal(b1-4)GlcNAc(b1-2)Man(a1-6)]Man(b1-4)GlcNAc(b1-4)GlcNAc. The gist of the method: as §1
Assay [6] relates to Neu5Ac(a2-3)Gal(b1-4)GlcNAc(b1-2)Man(a1-3)[Neu5Ac(a2-6)Gal(b1-4)GlcNAc(b1-2)Man(a1-6)]Man(b1-4)GlcNAc(b1-4)GlcNAc. The method in brief:
as §1

Assay [7] concerns Neu5Ac(a2-3)Gal(b1-4)GlcNAc(b1-3)Gal(b1-4)GlcNAc(b1-2)Man(a1-3)[Neu5Ac(a2-3)Gal(b1-4)GlcNAc(b1-3)Gal(b1-4)GlcNAc(b1-2)Man(a1-6)]Man(b1-4)GlcNAc(b1-4)GlcNAc. The gist of the method:
as §1

Assay [8] relates to Neu5Ac(a2-3)Gal(b1-4)GlcNAc(b1-3)Gal(b1-4)GlcNAc(b1-3)Gal(b1-4)GlcNAc(b1-2)Man(a1-3)[Neu5Ac(a2-3)Gal(b1-4)GlcNAc(b1-3)Gal(b1-4)GlcNAc(b1-3)Gal(b1-4)GlcNAc(b1-2)Man(a1-6)]GalNAc. The gist of the method:
as §1

In assay [9] the test system is Neu5Ac(a2-3)Gal(b1-4)GlcNAc(b1-3)Gal(b1-4)GlcNAc(b1-3)GalNAc. The gist of the method: as §1
Assay [10] has as its system Neu5Ac(a2-3)Gal(b1-4)GlcNAc(b1-6)[Gal(b1-3)]GalNAc. The gist of the method:
as §1

Assay [11] has as its system Neu5Ac(a2-3)Gal(b1-3)GlcNAc(b1-6)GalNAc. The gist of the method: as §1
Assay [12] has as its system Neu5Ac(a2-3)Gal(b1-4)GlcNAc(b1-2)Man. The method in brief: as §1
Assay [13] has as its system Neu5Ac(a2-3)Gal(b1-4)GlcNAc(b1-3)Gal(b1-4)[Fuc(a1-3)]GlcNAc. The gist of the method: as §1
Assay [14] relates to Neu5Ac(a2-3)Gal(b1-4)GlcNAc(b1-6)GalNAc. The method in brief:
as §1

Assay [15] relates to Neu5Ac(a2-3)Gal(b1-4)GlcNAc6S. The method in brief: as §1
In assay [16] the test system is Neu5Ac(a2-3)Gal(b1-3)GlcNAc6S. The gist of the method:
as §1

For assay [17], the system named is Neu5Ac(a2-3)Gal(b1-3)[Neu5Ac(a2-6)]GalNAc. The gist of the method:
as §1

In assay [18] the test system is Neu5Ac(a2-3)Gal(b1-3)[Fuc(a1-4)]GlcNAc. The gist of the method:
as §1

Assay [19] relates to Neu5Ac(a2-3)Gal(b1-4)GlcNAc(b1-2)Man(a1-3)[Neu5Ac(a2-3)Gal(b1-4)GlcNAc(b1-2)Man(a1-6)]Man(b1-4)GlcNAc(b1-4)[Fuc(a1-6)]GlcNAc. The gist of the method: as §1
In assay [20] the test system is Neu5Ac(a2-3)Gal(b1-4)GlcNAc(b1-3)Gal. The gist of the method: as §1

The full list was thinned out, with the strongest signals kept by preference.

Turning to “SiiE (Salmonella typhimurium), A0A0H3NVH0”, the entries for the “glycan array binding signal (z-score)” value in [1], in [2] and in [3] were -0.888, -0.456 and -1.98, respectively.
With BambL (Burhholderia ambifaria), Q0B4G1, the “glycan array binding signal (z-score)” value in assay [1] was -0.316; in assay [2] it was -0.313.
Consider “AgI/II Vhelical-GFP (Streptococcus mutans)”, for which the “glycan array binding signal (z-score)” value in assay [4] was -0.297; in [5] it was 0.396; in assay [6] it was -0.182; in assay [7], 1.8; in assay [8], -0.031; in assay [9], 0.5. Besides, in [10], the “glycan array binding signal (z-score)” value was -0.273.
Consider LcI (Legionella pneumophila), for which the “glycan array binding signal (z-score)” value in [11] was 3.77; in assay [12] it was 2.16; in assay [13] it was -0.717; in [14], 3.79; in [15], -0.956.
For GspB (Streptococcus gordonii), Q939N5, the “glycan array binding signal (z-score)” value in [16] is -0.2; in [17], 3.61.
Take Actinohivin (Actinomycete K97): the “glycan array binding signal (z-score)” value in [16] is -0.191; in assay [18], -0.196.
With MIC3-MAR1b (Eimeria tenella), B6VCV4, the “glycan array binding signal (z-score)” value in assay [17] is -0.355.
With AgI/IIC123-GFP (Streptococcus mutans), the “glycan array binding signal (z-score)” value in [19] is -0.442.
As for “SpGH101 (Streptococcus pneumoniae), Q8DR60”, the “glycan array binding signal (z-score)” value in [20] was -0.209.
Turning to Wza (Escherichia coli), P0A930, the “glycan array binding signal (z-score)” value in [20] amounted to 2.81.
As to Epa22, the “glycan array binding signal (z-score)” value in assay [15] is 0.274.
